According to the supplement of paper PMC6555819:

Experiments:
Assay in all cases: PBM binding z-score (relative to random genomic background probes); higher = stronger binding; sequences stand for … in GC…GCGATTGACAGCGTAGAATGAAGG
[1] = system: FXR:RXRa (NR concentration 270 nM, RXRa partner concentration 90 nM)
Procedure, shortened: (§1)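 Custom Agilent 4×180K protein-binding microarrays carried double-stranded probes. Their 34-nt variable regions held direct-repeat seeds, single-nucleotide variants, half-site ablations and random human genomic background sequences. Arrays were incubated 1 h with ligand-free nuclear receptor dimers in PBS pH 7.4, 2% milk, 0.02% Triton X-100, 1 mM DTT, 0.2 mg/mL BSA and 0.4 mg/ml salmon testes DNA. Antibodies against each partner (one per run) detected binding, and scanned fluorescence was regression-normalized. Binding z-scores use random background probes as reference.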

[2] = system: LXRa:RXRa (NR concentration 270 nM, RXRa partner concentration 90 nM)
Procedure, shortened: as §1

[3] = system: LXRa homodimer (NR concentration 270 nM)
Procedure, shortened: as §1

[4] = system: LXRb:RXRa (NR concentration 270 nM, RXRa partner concentration 90 nM)
Procedure, shortened: as §1

[5] = system: LXRb homodimer (NR concentration 270 nM)
Procedure, shortened: as §1

[6] = system: PPARa:RXRa (NR concentration 270 nM, RXRa partner concentration 90 nM)
Procedure, shortened: as §1

[7] = system: PPARg:RXRa (NR concentration 180 nM, RXRa partner concentration 90 nM)
Procedure, shortened: as §1

[8] = system: PPARg:RXRa 270nM:90nM, anti-RXR (NR concentration 270 nM, RXRa partner concentration 90 nM)
Procedure, shortened: as §1

[9] = system: PPARg:RXRa 30nM:10nM, anti-RXR (NR concentration 30 nM, RXRa partner concentration 10 nM)
Procedure, shortened: as §1

[10] = system: PPARg:RXRa 90nM:30nM, anti-RXR (NR concentration 90 nM, RXRa partner concentration 30 nM)
Procedure, shortened: as §1

Sequence	PBM binding z-score [1]	PBM binding z-score [2]	PBM binding z-score [3]	PBM binding z-score [4]	PBM binding z-score [5]	PBM binding z-score [6]	PBM binding z-score [7]	PBM binding z-score [8]	PBM binding z-score [9]	PBM binding z-score [10]
AGAATGAGGGTACCAAAGATCAGGGAAACGCTTG	-0.148	2.43	-0.475	0.326	-0.167	1.18	1.28	1.52	0.506	1.19
CCTAGTTGGTCAGGAGGTCACACACCGGATATGA	3.73	3.67	2.08	3.3	0.83	4.11	3.41	3.95	1.75	3.27
CGTCCAAGGTCAAAGGTCAGTGCAGAGATGACGG	8.41	7.01	3.67	6.47	1.91	7.1	10.5	9.08	8.16	9.41
AGTCCAAGTTCAGGACGAGGTAACGTAAAGCACG	1.19	0.849	0.0911	0.596	-0.522	1.35	0.826	0.394	0.136	0.0902
TGGAGTAGGTTACCAATGGGGCATTCAGCTTTCT	-0.0639	1.5	-0.0874	1.12	0.179	1.61	1.8	2.14	0.743	1.59
CGTCCAAGGTCATAGGAGGTCAGTGATGACAGAT	7.57	7.22	5.1	5.96	1.02	5.77	5.63	5.82	2.23	4.02
CCTAGTGGGCCACGAAAGGTCATTGATTCAGTGA	3.59	5.34	4.51	4.3	0.26	4.7	4.51	4.88	2.04	4.15
CAGCCTAGGTCAGGGCCAGTATAGGAGGAACGTT	1.63	0.984	0.0185	0.506	-0.929	2.13	0.978	1.03	0.126	0.524
GGAACGAGGGCATACGAGTTGATAGCATGGCGAT	1.33	0.61	-0.418	-0.0696	-0.795	1.25	1.28	0.666	0.135	0.26
TCTATTCGTTGAAGGGCAACCGACGAGTCCGTTT	0.909	1.05	0.235	1.05	0.752	1.25	0.0836	2.42	3.64	3.2
ACTATTAGTTGACTTAGGGCAACCAATACGACGC	0.265	0.363	0.224	0.227	0.496	0.111	0.997	0.305	0.385	0.219
CCAGACAGGTAAGAAGGTAACTCAGCCTCGATTA	0.251	0.138	-0.169	0.0955	-0.296	0.0886	0.35	-0.153	-0.728	-0.359
TCTCGGAGGACTCGAAAGGTCAGAGCTCGACATC	1.95	2.86	1.04	2.66	-0.682	3.21	0.567	2.34	2.29	1.88
ACTTACGGGTCAATGAGGTTATAGCACGCGTATA	5.51	4.96	0.962	4.08	1.04	5.25	4.45	4.61	2.44	3.5
GATACAGGGTCAGATAGAGGCCAGAGTATGGAAA	4.95	3.16	0.138	3.03	0.456	4.58	3.32	3.11	1.18	2.09
CGAACTAGGCCAAGGACAGTGAATCTCCGCACGC	-0.241	-0.713	-0.191	-0.883	-0.975	1.04	1.69	1.53	-0.0892	0.672
AGAATGAAGTTAAGATCAGGGAAACAGAATACAT	-0.542	-0.312	-0.0829	-0.14	-0.44	-0.111	0.991	0.0665	0.0605	0.34
GTATATAGGTAATACAAGGTGAAAGTCCGATTGT	0.948	2.78	0.975	0.947	0.188	2.78	3.05	2.69	1.39	1.94
GGATATAGGTAATACAAGGTGAAAGTCCGATTGT	1.08	2.72	0.722	1.12	0.202	2.58	2.63	2.51	0.801	1.87
CCGACTGGGGCATCAGGTTACCATAAGCCAGCCC	-0.188	0.277	-0.351	-0.136	-1.31	0.743	1.33	1.59	-0.0759	1.03
ATACCAAGGTGATCGTGAGGTCTTTGATACTAAC	0.467	0.136	0.00658	0.0706	-0.603	0.646	0.322	0.105	-0.238	-0.296
GGAACGAGGGCATTCGAGTTGATAGCCTGGCGAT	0.904	1.66	-0.751	0.0314	-0.65	1.42	0.665	0.992	-0.34	0.776
GCGACTGGGGCATCATCAGGTTACCATAACTTAA	0.261	0.0527	0.169	1.57	-0.509	1.46	1.1	0.894	-0.0999	0.381
